ChEMBL document CHEMBL3988442, “University of Dundee, Small-Polar-MMV Screening Library” (2021)
Hit rate of the full screen: of about 48,000 compounds, about 13,000 (27%) showed an effect of 50% or more. The list shows a part of the results.

The compounds below were run on Wolbachia pipientis (assay: Anti-Wolbachia Cell-Based Screen). Settings: 5 µM.
Assay type: functional
Parameters: scale not given: in the data most compounds retested in dose-response had high values

SMILES	Percent Effect [%]
CN(CCCNC(=O)Nc1ccc(C#N)cc1)CC(F)(F)F	3.488
CC(c1nccs1)N(C)S(=O)(=O)NCc1ccccc1 (stereo not drawn)	97.09
COCC1CN(C(=O)CNC(C)=O)Cc2ncnn2C1 (stereo not drawn)	6.87
CCn1cc(CN2CCCN(C(=O)CCc3nccs3)CC2)cn1	73.27
CCc1nc(C)c(CN2CCN(c3ncnc4c(C)csc34)CC2)[nH]1	6.188
COc1ccc2c(c1)C(=O)N(C)C1(CCN(CC=C(C)C)CC1)N2	-3.399
CC(C)n1nc(CNc2ncccn2)c2c1CN(C1CCOCC1)CC2.O=C(O)C(F)(F)F	3.818
CCC(O)CNC(=O)c1cc(COc2ccc(OC)cc2Cl)[nH]n1 (stereo not drawn)	4.505
CC(C)(C)CC(=O)Nc1ccc(S(C)(=O)=O)nc1	8.515
COc1ccc(-c2nc(C3(NC(=O)OC(C)(C)C)CCC3)no2)cn1	3.682
N[C@@H](Cc1ccccc1)c1nnc(S(=O)(=O)Cc2ccccc2)o1	107.1
CC(NCc1cc2cc(F)ccc2o1)c1nnc2n1CCCC2 (stereo not drawn)	-7.412
Cc1cnc(N2CCC3(CCCN(c4ccc(C)nn4)C3)C2)nc1 (stereo not drawn)	-1.521
CN(CCN1CCCCC1)C(=O)c1cc(CN2CCOCC2)on1	7.335
CCc1noc(C(C)N2CCC(NS(=O)(=O)c3cccs3)CC2)n1 (stereo not drawn)	-6.324
O=C(C[S+]([O-])Cc1ccc(F)cc1Cl)N1CCc2sccc2C1 (stereo not drawn)	-9.716
CC(NCCCn1cccn1)c1ccc(N2CCCS2(=O)=O)cc1 (stereo not drawn)	-2.983
COc1ccc(F)c(CN2CCCC(O)(CNCc3ccoc3)C2=O)c1 (stereo not drawn)	4.177
CCCOC1CCCN(Cc2nc(-c3cccs3)oc2C)C1 (stereo not drawn)	5.158
CCN1CCN(C(=O)C(C)SC)CC1 (stereo not drawn)	-3.808
CCn1ccnc1CN(C)C1CCCN(Cc2ccccc2F)C1 (stereo not drawn)	-12.96
Cn1nccc1CNC(=O)CCn1nc(C(F)(F)F)c(Cl)c1C1CC1	93.44
Cc1cc2ncn(C[C@]3(O)CCCN4CCCC[C@@H]43)c2cc1C	111.8
CCCN(C)C(=O)c1cc(Br)cc(S(=O)(=O)N2CCOCC2)c1F	6.063
CCOc1ccc(Cl)c(C(=O)N2CCN(CC(C)(C)O)CC2)n1	117.3
Cc1ccc(CN2CCC3(CCCN(C(=O)N(C)C)C3)C2)cc1 (stereo not drawn)	-1.979
CCN1CCC2(C=C(C(=O)N(C)C)c3ccccc32)CC1.O=C(O)C(F)(F)F	130.6
Cc1cc(C(=O)NCc2ccccn2)no1	0.7911
